Rows were chosen to be rich in hits. Some 1.1% of all compounds tested hit in one or more screens of this group.
MOR-DOR ag – agonists of OPRM1-OPRD1 heterodimerization, primary screen, cell-based, luminescence | cells | activation, % at 9.3 µM | 340,000 compounds, 0.3% hits | AID 504326, 2011; in the data active means activation above about 18%;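 further: 0% = vehicle-treated cells and 100% = reference agonist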
HTR5A inv ag – HTR5A inverse agonists in luminescence cell assay, primary screen, counter-screen for OPRM1-OPRD1 heterodimer inverse agonist project, full-deck HTS | 340,000 compounds, 0.083% hits | inhibition, % at 9.3 µM | 5-hydroxytryptamine receptor 5A (Homo sapiens), P47898 | HTR5A cell line, inverse agonism; in the data active means inhibition mostly above about 23%, no sharp cut-off; inactive means mostly below about 18%;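 further: 0% = cells with DMSO and 100% = no-cell wells with DMSO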
MOR-DOR inv ag – inverse agonists of MOR-DOR heterodimerization, primary screen, cell-based, luminescence. Mu-type opioid receptor (Homo sapiens) + Delta-type opioid receptor (Homo sapiens), …. cell-based MOR-DOR heterodimer luminescence, inverse agonism. inhibition, % at 9.3 µM. 340,000 compounds, 0.21% hits. AID 504357, 2011; in the data active means inhibition above about 22%, passing the limit was not always enough;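 further: 0% = cells with DMSO and 100% = wells without cells with DMSO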
HTR5A ag ctr – HTR5A agonists in luminescence cell assay, primary screen, counter-screen for OPRM1-OPRD1 heterodimer agonist project, full-deck HTS | cell-based | activation, % at 9.3 µM | 340,000 compounds, 0.61% hits | AID 504692, 2011; in the data active means activation mostly above about 9.5%, no sharp cut-off; inactive means mostly below about 7.6%;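 further: 0% = cells with vehicle only and 100% = reference agonist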
* marks the source's active call; other numbers are inactive results.

SMILES | MOR-DOR ag | HTR5A inv ag | MOR-DOR inv ag | HTR5A ag ctr
CC(=O)C1=C(O)C(=O)N(Cc2cccnc2)C1c1ccc(Cl)cc1Cl (configuration not stated) | 0 | -39 | -1 | 12*
CCN(CC(=O)Nc1ccc2c(c1)OCCO2)C(=O)/C=C/c1cccc(Br)c1 | -1 | 7 | 6 | -2
Cc1c(/C=N\NC(=O)c2csc3ccccc23)cnn1C | -1 | -50 | 3 | 11*
CC(=O)Nc1nnc(S(=O)(=O)N2CCN(c3ccc(Cl)cc3[N+](=O)[O-])CC2)s1 | 1 | 2 | -7 | 4
CCCC(=O)Nc1ccc(C(=O)COC(=O)c2cc(C)oc2C)cc1 | -2 | -6 | 7 | 2
CC(=O)Nc1nc2n(n1)C(c1ccccc1)C=C(c1ccccc1)N2 (configuration not stated) | -3 | 32* | 17 | -12
C/C(=N\NS(=O)(=O)c1ccc(Br)cc1)c1ccc2c(c1)OCO2 | 1 | 1 | -3 | 7
CCCn1c(SC(C(=O)Nc2cccc(OC)c2)c2ccccc2)nc2ccccc2c1=O (configuration not stated) | 0 | -44 | 1 | 13*
COc1cccc(C(=O)O/N=C(\N)c2ccc([N+](=O)[O-])cc2)c1OC | 14 | -16 | -78 | 13*
COc1cc(C2c3cc4c(cc3OC(NCCc3ccccc3)C2C)OCO4)cc(OC)c1OC (configuration not stated) | 0 | -45 | -1 | 11*
COc1ccc(/C=C2/SC(=S)N(CCC(=O)N3CCN(C)CC3)C2=O)cc1 | 3 | -20 | -22 | 14*
Cc1ccc(NC2=C/C(=N\S(=O)(=O)c3cccs3)c3ccccc3C2=O)c(C)c1 | 22* | 8 | -112 | -3
COc1cc(NC(=O)c2cccc3c2C(=O)N(C2CCCCC2)C3)cc(OC)c1OC | -1 | -17 | 6 | 11*
CC(C)c1ccc(S(=O)(=O)/N=C2/C=C(Sc3ncn[nH]3)C(=O)c3ccccc32)cc1 | 25* | 19 | -127 | 3
CC(C)N(C(=O)[C@H]1C[C@H](CC(=O)NCC23CC4CC(CC(C4)C2)C3)C(=O)N2CCc3c([nH]c4ccc(Cl)cc34)[C@]12C)C(C)C | 2 | -14 | -8 | 4.2*
Cc1nc(Cc2nnc(SC(C)C(=O)Nc3cccc(C#N)c3)o2)cs1 (configuration not stated) | -1 | 24 | 6 | -9
Cc1cccc(NC(=O)NNC(=O)CCc2ccccc2)c1 | 0 | -10 | 2 | 0
CC(C)(C)NC(=O)CC1C[C@H](C(=O)N2CCOCC2)[C@@]2(CCC3CCCC3)c3[nH]c4ccccc4c3CCN2C1=O (some centres not stated) | 2 | -29 | -9 | 8.6*
O=S(=O)(c1ccc2c(c1)OCCO2)N1CCN(Cc2ccccc2)CC1 | -1 | -14 | 4 | 14*
CCCn1c(N)c(N(CCOC)C(=O)c2ccc([N+](=O)[O-])cc2Cl)c(=O)[nH]c1=O | -2 | -33 | 13 | 12
COc1cc([C@H]2c3[nH]c4ccccc4c3C[C@H]3C(=O)N4[C@@H](c5cc(OC)c(OC)c(OC)c5)c5[nH]c6ccccc6c5C[C@H]4C(=O)N23)cc(OC)c1OC | 21* | -28 | -128 | 10
CCCCn1c(N)c(N(CCC(C)C)C(=O)c2ccc(N3CCCC3=O)cc2)c(=O)[nH]c1=O | -2 | -5 | 10 | 4
COc1ccc(N2CC(C(=O)N3CCN(S(=O)(=O)c4ccc(F)c(F)c4)CC3)CC2=O)c(OC)c1 (configuration not stated) | 0 | -19 | 2 | 7
CCOC(=O)N1CCN(C(=O)CSc2nnc3[nH]c(=O)c(C)c(C)n23)CC1 | -2 | -10 | 10 | -2
Cc1ccccc1NS(=O)(=O)c1ccc(NS(=O)(=O)c2cccs2)cc1 | -1 | 4 | 4 | -2
SMILES | MOR-DOR ag | HTR5A inv ag | MOR-DOR inv ag | HTR5A ag ctr
CCOC(=O)c1ccc(NC(=S)NC(=O)C2CCCC2)cc1 | 1 | 0 | -8 | 0
COc1ccc2c(c1)CC/C2=N\OC(=O)c1cccc(C)c1 | 7 | -1 | -33 | 14*
O=C(CSc1nnc(CNc2ccc(F)cc2)n1Cc1ccco1)N1CCCC1 | 1 | 6 | -7 | 0
CC(=O)Cc1nsc(NC(=O)c2ccc(COc3cccc(C)c3)o2)n1 | -2 | -4 | 12 | 4
O=c1[nH]cc(S(=O)(=O)Nc2ccc3c(c2)OCO3)c(=O)[nH]1 | 0 | 5 | 0 | -2
Cc1ccc(NC(=O)C(C)OC(=O)c2n[nH]c3ccccc23)cc1 (configuration not stated) | -2 | -11 | 9 | -2
Cc1c(NCc2nc3ccccc3[nH]2)c(=O)n(-c2ccccc2)n1C | -1 | -21 | 8 | 12*
COc1ccc(S(=O)(=O)Nc2ccccc2C(=O)N2CCCC2)cc1OC | 0 | -21 | 1 | 7
O=C(Nc1ccc(S(=O)(=O)NCC2CCCO2)cc1)c1cccc(F)c1 (configuration not stated) | 3 | -3 | -24 | 1
Cc1ccc(NS(=O)(=O)c2ccc(NC(=O)c3cccs3)cc2)cc1 | 7 | -10 | -38 | 8.3*
CCOc1ccc(NC(=O)c2ccc(NC(=S)NC3CCCCC3)cc2)cc1 | 11 | -27 | -56 | 9.9*
COc1ccc(-c2cc(-c3ccccc3)nc(NN)n2)cc1OC | -5 | 26 | 26 | -10
CCOc1ccc(-c2nnc(NC(=O)CCCOc3cccc(C)c3)o2)cc1 | 8 | -25 | -46 | 13*
COc1cc(/C=C2/SC(=NCc3ccccc3)N(Cc3ccccc3)C2=O)ccc1O | -1 | 23 | 4 | -9
CC1CCN(c2ccc(NC(=O)c3ccc(Br)o3)cc2)CC1 | -1 | -10 | 6 | -2
O=C(CN(C1CCCCC1)S(=O)(=O)c1ccc(Cl)cc1)NCc1cccnc1 | -2 | -1 | 9 | 13*
Cc1cc(C)nc(N2CCCC(C(=O)NCc3cccc(C(F)(F)F)c3)C2)n1 (configuration not stated) | -2 | -12 | 12 | 12*
COc1ccc(Nc2nc(N)nc(CCl)n2)cc1 | 21* | -176 | -108 | 48*
CCCCCCCCCCCCCCCC[n+]1ccc(C(N)=O)cc1 | 0 | -14 | 0 | 2
c1ccc(N2CCN(c3ncnc4c3oc3ccccc34)CC2)cc1 | 4 | -32 | -20 | 14*
O=c1n(-c2ccccc2)c(=O)n2n1CCCC2 | -2 | -5 | 12 | 5
O=C(O)c1cccc(CN2C(=O)c3ccccc3C2=O)c1 | -3 | -12 | 16 | 3
COc1ccc(Oc2ncc(CN3CCN(c4ccccc4)CC3)s2)cc1 | 8 | -38 | -47 | 10*
N#CCC(=O)Nc1ccc(C(=O)OCC(=O)C23CC4CC(CC(C4)C2)C3)cc1 | 2 | -19 | -10 | 1
CCOc1ccc(CCNC(=O)c2ccc(C)c(S(=O)(=O)N3CCOCC3)c2)cc1OCC | -3 | -16 | 13 | -1
Cc1c(NCc2cc(Cl)cc(Cl)c2O)c(=O)n(-c2ccccc2)n1C | 0 | 4 | -1 | -3
O=C1[C@H](Oc2ccccc2)[C@@H](c2ccccc2)N1c1ccncc1 | -4 | -34 | 18 | 9.4*
CCOc1ccc(NC(=O)Cn2nnc(C(=O)NCc3ccc4c(c3)OCO4)c2N)cc1 | 9 | -28 | -45 | 13*
NC(=S)N/N=C/c1ccc(-c2cc(Cl)c(Cl)cc2Cl)o1 | 5 | -30 | -27 | 12*

Bioassay records deposited in PubChem by The Scripps Research Institute Molecular Screening Center.
